Test results reported in PubChem BioAssay (NCI).
The panel holds about 83,000 compounds, 20% with a hit somewhere; the sample as a whole holds those more often.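 In brief: 96-well plates, 48 h treatment, single concentration, percent growth endpoint.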 A number with no mark means an inactive call. Activity calls are given as the source filed them.

The compounds below were run on SK-MEL-28 melanoma (assay: NCI-60 one-dose screen, 48 h (100 = growth as untreated, 0 = no growth, -100 = all killed)). Conditions: 10 µM unless noted.
Description: Growth inhibition of the SK-MEL-28 human tumor cell line is measured as a screen for anti-cancer activity. Cells are grown in 96 well plates and exposed to the test compound for 48 hours. Compounds are tested at a single concentration, which is 10^-5 M for most compounds. The reported endpoint is percent growth (GI% or GIPRCNT), where numbers from 0 - 100% represent growth inhibition, and numbers from -100% - 0 represent cell death. For example, a value of 40 represents 60% growth inhibition. A value of 0 means no net growth occurred over the course of the experiment. A value of -40 indicates 40% of cells at the beginning of the experiment died by the end of the experiment. A value of -100 means all cells are dead at the end of the experiment.
NCI-60 Human Tumor Cell Lines Screen was performed using the standard one-dose NCI protocol, which is described in more detail at https://dtp.cancer.gov/discovery_development/nci-60/default.htm.
Compounds with GIPRCNT values below 10 were considered active. Activity score was based on GIPRCNT using the following formula: […]
Score is 0 for GIPRCNT values of 100 or above, 50 for GIPRCNT values of 0, and 100 for GIPRCNT values of -100.

Row | SMILES | growth
1 | NC(=O)c1c(NC(=O)c2ccc(F)cc2F)sc2c1CCC(=O)C2 | 37%
2 | Nc1nc(-c2cccc([N+](=O)[O-])c2)c(N=Nc2ccc(Br)cc2)s1 | 4.69% (active)
3 | O=C(NCc1ncc[nH]1)c1ccc(-c2nc3ccc4[nH]ncc4c3c3c2CCCC3)cc1 | -1.75% (active)
4 | NS(=O)(=O)c1ccc(Nc2nc(N/N=C/CCc3ccccc3)nc(Nc3ccccc3)n2)cc1 | 107%
5 | NS(=O)(=O)c1ccc(-n2cc(CN3CCNCC3)nn2)cc1 | 111%
6 | CCOP(=O)(OCC)OC[C@]12CCC(C)(C)C=C1[C@H]1CC[C@@H]3[C@@]4(C)CC[C@H](OP(=O)(OCC)OCC)C(C)(C)[C@@H]4CC[C@@]3(C)[C@]1(C)CC2 | -31% (active)
7 | C=C(C=O)[C@@H]1CC[C@]2(COC(C)=O)CC[C@]3(C)C(CC[C@@H]4[C@@]5(C)CC[C@H](OC(C)=O)C(C)(C)[C@@H]5CC[C@]43C)[C@@H]12 (stereo not given in full) | -42.8% (active)
8 | CC1=NC2=NC(=O)/C(=C3/N=C(C)C=C(c4ccccc4)N3N)NN2C(c2ccccc2)=C1 | 109%
9 | C=CCn1c(-c2nc3ccc(C(=C(C#N)C#N)c4ccccc4)cc3[nH]2)cc2cc(Br)ccc21 | 82.9%
10 | CC(C)(C)n1cc(-c2ccnc(NCCCNS(=O)(=O)c3cccc(F)c3)n2)c(-c2ccc(Cl)c(O)c2)n1 | 95.4%
11 | N#Cc1cn(Cc2ccc(Cl)cc2Cl)c(C(=O)c2ccc(Br)cc2)c1N | 99%
12 | O=C(NCCN1CCCC1)c1ccc(-c2nc3ccc4[nH]ncc4c3c3c2CCCC3)cc1 | 5.05% (active)
13 | CCCC(=O)NC(c1cccnc1)c1cc(C(C)(C)C)c2cccnc2c1O (stereo not given) | 24.6%
14 | O=C(Nc1ccc(F)c(F)c1)c1cc(-c2ccc(F)cc2F)ccc1O | 20%
15 | O=C(CN1CCN(c2cc(=O)n(-c3ccccc3)c3ccccc23)CC1)Nc1cccc(C(F)(F)F)c1 | 75.1%
16 | CNC(=O)c1c(NC(=O)c2cccc(C(F)(F)F)c2F)sc2c1CCC(=O)C2 | 47.8%
17 | CS(=O)(=O)c1ccc(-n2cc(/C=N/O)c(-c3ccccc3)n2)cc1 | 93.3%
18 | O=S(=O)(NC1c2ccccc2C[C@H]1O)c1ccc(Cl)cc1Cl (stereo not given in full) | 102%
19 | COc1cc2nc(Cl)nc(Nc3cccc(C4=Nc5c(N)nc(N)nc5NC(c5ccc(F)cc5)C4)c3)c2cc1OC (stereo not given) | 94.6%
20 | COc1ccc2[nH]cc(/C=N/Nc3nc4ccccc4s3)c2c1 | 83.1%

Row | SMILES | growth
21 | Cc1occc1-c1nc2s/c(=C/c3ccc(-c4cc(C(F)(F)F)ccc4Cl)o3)c(=O)n2n1 | 112%
22 | C[C@@H]1C[C@H]2C(=O)O[C@@H](C)C(NC(=O)[C@H](Cc3cc(F)cc(F)c3)NC(=O)Nc3ccc(Cl)cc3F)C(=O)N3CCC[C@H]3C(=O)N3CCCC[C@H]3C(=O)N[C@@H](CO)C(=O)N2C1 (stereo not given in full) | 43.9%
23 | COc1ccccc1NCc1cccn1Cc1ccc(F)cc1 | 97.4%
24 | Cn1cc(-c2nc(N)nnc2-c2c[nH]c3ccccc23)c2cc(Br)ccc21 | 55.2%
25 | O=c1c2ccccc2nc(COc2ccccc2)n1NS(=O)(=O)c1ccc(Cl)cc1 | 87.1%
26 | C#CCn1cccc1CNc1ccc(OC)cc1 | -48.9% (active)
27 | NS(=O)(=O)c1ccc(Nc2nc(SCC(=O)c3ccc(Cl)cc3)nc3c2CCCC3)cc1 | 68.5%
28 | ClC(Cl)c1nc(-c2ccco2)n2nc(-c3ccccc3)cc2n1 | 12.4%
29 | C=C1CC[C@@H]2[C@](C)(CO)[C@H](O)CC[C@@]2(C)[C@@H]1C/C(O)=C1\CCOC1=O | 108%
30 | COc1cc(OC)c(/C=C/S(=O)(=O)Cc2ccc(OC)c(NCC(=O)NO)c2)c(OC)c1 | 56.8%
31 | Nn1c(N/N=C/c2nc3ccccc3s2)n[nH]c1=S | 114%
32 | COc1cccc2c1CN(C(=O)c1ccc(O)c(C(=O)N3Cc4ccc(OCCC[P+](c5ccccc5)(c5ccccc5)c5ccccc5)cc4C3)c1)C2 | 63.2%
33 | O=S(=O)(Nc1cccc2ccccc12)c1ccc(-c2cnc(C3CC3)o2)cc1 | 57.7%
34 | Nc1ncc(-c2ccc3ncnc(Nc4cccc(Cl)c4F)c3c2)cn1 | 65.2%
35 | O=C(NNc1nc2cc(F)ccc2n2c(CN3CCC(O)C3)ccc12)c1cnccn1 (stereo not given) | 25.5%
36 | CC(=O)Nc1cccc(Nc2nc(N[C@@H](C)c3ccccc3)c3ccccc3n2)c1 | 42.3%
37 | CC(C)(C)c1ccc(C(=O)Nc2sc3c(c2C(N)=O)CCC(O)C3)cc1 (stereo not given) | 49.3%
38 | NC(N)=Nc1ccc(Oc2cccc(NC(N)=Nc3ccc(Br)cc3)c2)cn1 | 82.9%
39 | O=C(Nc1cccc(C(F)(F)F)c1)c1cc(-c2ccc(F)cc2F)ccc1O | 24.6%
40 | COc1ccccc1-n1cc(C#N)c(N)c1C(=O)c1ccc(Cl)cc1 | 74.3%
